{
  "source": "PubChem BioAssay (EPA / NIEHS)",
  "note": "Records with an inconclusive call do not appear. More than one record can exist for a structure, and the calls need not agree. Active and inactive are the calls of the source. How the source made its calls: active means hit-call score of the fitted dose curve at least 0.9, where 1 is the maximum; inconclusive means response in the unintended direction; inactive means score below 0.9.",
  "data": [
    {"target": "Cellular tumor antigen p53 (Homo sapiens) (UniProt P04637)", "sequence (P04637 whole entry, looked up, the tested form may be a part)": "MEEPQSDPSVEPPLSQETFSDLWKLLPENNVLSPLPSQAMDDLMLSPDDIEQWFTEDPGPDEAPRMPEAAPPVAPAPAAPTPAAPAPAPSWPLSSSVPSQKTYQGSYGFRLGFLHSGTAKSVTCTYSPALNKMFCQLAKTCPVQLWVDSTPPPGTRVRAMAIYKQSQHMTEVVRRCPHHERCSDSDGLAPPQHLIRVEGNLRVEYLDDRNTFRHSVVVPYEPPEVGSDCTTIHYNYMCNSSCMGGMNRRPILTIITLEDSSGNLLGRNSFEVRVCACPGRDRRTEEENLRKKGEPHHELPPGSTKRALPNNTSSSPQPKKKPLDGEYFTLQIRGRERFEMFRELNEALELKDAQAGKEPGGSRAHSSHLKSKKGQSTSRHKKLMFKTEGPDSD", "test": "TOX21_p53_BLA_p5_ratio: Tox21 HCT-116 p53 Agonism Beta-lactamase Assay, Ratio, Phase 5 (AID 2283599)", "from_the_text": "TOX21_p53_BLA_p5 is a cell-based, single-readout assay that uses HCT116, a human intestinal cell line, […] in a 1536-well plate.TOX21_p53_BLA_p5_ratio is an assay readout measuring reporter gene via receptor activity and designed using inducible reporter (beta lactamase induction) detected with GAL4 b-lactamase reporter gene. The signal is derived from the ratio of cleaved (ch2) to uncleaved (ch1) reporter gene substrate used as the measure of target activity.Data from the assay component TOX21_p53_BLA_p5_ratio was analyzed into 1 assay endpoint. This assay endpoint, TOX21_p53_BLA_p5_ratio, was analyzed in the positive analysis fitting direction relative to DMSO as the negative control and baseline of activity. Using a type of inducible reporter, gain-of-signal activity can be used to understand changes in the reporter gene as they relate to the gene TP53. Furthermore, this assay endpoint can be referred to as a primary readout, because this assay has produced multiple assay endpoints and this ratio serves a reporter gene function to understand target activity. To generalize the intended target to other relatable targets, this assay endpoint is annotated to the DNA binding intended target family, where the subfamily is tumor suppressor.\nThawing Method: Place 14 mL of pre-warmed thaw medium into a 15 mL of conical tub. Remove the vial of cells to be thawed from liquid nitrogen and thaw rapidly by placing at 37C in a water bath with gentle agitation for 1-2 minutes. Decontaminate the vial by wiping with 70% ethanol before opening in a biological safety cabinet. Transfer the vial contents drop-wise into 14 mL of thaw medium in a sterile 15-mL conical tub. Centrifuge cells at 900 rpm for 4 minutes and resuspend in thaw medium. Transfer contents to the T75 tissue culture flask containing Thaw Medium and place flask in a humidified 37C/5% CO2 incubator. Switch to growth medium at first passage.Propagation Method: Aspirate medium, rinse once in DPBS, add 0.25% Trypsin/EDTA and swirl to coat the cell evenly. Add an equal volume of Growth Medium to inactivate Trypsin after 2-3 minutes incubation at 37C. Centrifuge cells at 900 rpm for 4 minutes and resuspend in growth medium. Cell should be passage or fed at least twice a week.Assay Protocol: Harvest cells from culture in growth medium and resuspend in assay medium. 2.2 Dispense 4000 cells/5 uL/well into 1536-well black/clear bottom plates using a Multidrop dispenser. After the cells were incubated at 37C for 5 hours, 23 nL of compounds dissolved in DMSO were transferred to the assay plate by a PinTool resulting in a 217-fold dilution. Incubate the plates for 16 hours at 37C, 5% CO2. Add 1 uL of 6X LiveBLAzer FRET B/G (CCF4-AM) Substrate Mixture to each well using a BioRAPTR dispenser and incubate the plates at room temperature for 2 hours. Measure fluorescence intensity at 460 and 530 nm emission and 405 nm excitation by an Envision detector. Data is expressed as the ratio of 460nm/530nm emissions. Add 4 uL of Cell-titer Glo to each well using BioRAPTR and incubate the plates at room temperature for 2 hours. Measure fluorescence intensity by a VewLux plate reader.", "values": [
      {"smiles": "CC(C)C(=O)OCC=Cc1ccccc1", "outcome": "inactive"},
      {"smiles": "CC(=O)c1cccnc1", "outcome": "inactive"},
      {"smiles": "CCOC(=O)CCCCCCCCC(=O)OCC", "outcome": "inactive"},
      {"smiles": "Nc1ccn([C@H]2CC[C@@H](CO)O2)c(=O)n1", "outcome": "inactive"},
      {"smiles": "CC(=O)Nc1cc(S(=O)(=O)O)cc2cc(S(=O)(=O)O)c(N=Nc3ccccc3)c(O)c12", "outcome": "inactive"},
      {"smiles": "CCC(C)(C)C1CCC(OC)CC1", "note": "(stereo not given)", "outcome": "inactive"},
      {"smiles": "Cc1cc(O)c2c(c1)C(=O)c1cc(O)cc(O)c1C2=O", "outcome": "inactive", "AC50": "11.9 µM (active)"},
      {"smiles": "CC(C)Cc1ccccc1", "outcome": "inactive"},
      {"smiles": "CN(C)CCCNCCCN(C)C", "outcome": "inactive"},
      {"smiles": "CC(C)COC(=O)c1ccccc1", "outcome": "inactive"},
      {"smiles": "C=CCOC(=O)/C=C\\C(=O)OCC=C", "outcome": "inactive"},
      {"smiles": "CCCc1ccc(O)cc1", "outcome": "inactive"},
      {"smiles": "[Na+]", "outcome": "inactive"},
      {"smiles": "C=CC(C)CCCC(C)(C)O", "note": "(stereo not given)", "outcome": "inactive"},
      {"smiles": "CCC(C)(CCCC(C)C)OC(C)=O", "note": "(stereo not given)", "outcome": "inactive"},
      {"smiles": "NC(=O)c1cccnc1", "outcome": "inactive"},
      {"smiles": "COC(=O)c1ccc(C(=O)OC)cc1", "outcome": "inactive"},
      {"smiles": "O=C(OCc1ccccc1)c1ccccc1O", "outcome": "inactive"},
      {"smiles": "OC[C@@H](O)[C@H](O)[C@@H](O)[C@@H](O)CO", "outcome": "inactive"},
      {"smiles": "CCCCC1CCCCC(=O)O1", "note": "(stereo not given)", "outcome": "inactive"},
      {"smiles": "CC(C)=CC(=O)O", "outcome": "inactive"},
      {"smiles": "c1ccc(OCCOc2ccccc2)cc1", "outcome": "inactive"},
      {"smiles": "OCCCO", "outcome": "inactive"},
      {"smiles": "C=CCOCC(O)CO", "note": "(stereo not given)", "outcome": "inactive"},
      {"smiles": "CCCc1ccc(N)cc1", "outcome": "inactive"},
      {"smiles": "CCCCCCCCCCCCOCCOS(=O)(=O)O", "outcome": "inactive"},
      {"smiles": "CCCCC/C=C\\C=C\\C(=O)OCC", "AC50": "73.4 µM (active)"},
      {"smiles": "CCCCCCC(O)CCOC(C)=O", "note": "(stereo not given)", "outcome": "inactive"},
      {"smiles": "CCC(C)(C)c1cc(O)c(C(C)(C)CC)cc1O", "outcome": "inactive"},
      {"smiles": "CC(CO)c1ccccc1", "note": "(stereo not given)", "outcome": "inactive"},
      {"smiles": "CC(C)(CO)CO", "outcome": "inactive"},
      {"smiles": "CC(O)CNCC(C)O", "note": "(stereo not given)", "outcome": "inactive"},
      {"smiles": "CCCCCCC(C)O", "note": "(stereo not given)", "outcome": "inactive"},
      {"smiles": "CC1=CC(=O)[C@H]2C[C@@H]1C2(C)C", "outcome": "inactive"},
      {"smiles": "c1coc(CNc2ncnc3nc[nH]c23)c1", "outcome": "inactive"},
      {"smiles": "COc1ccc2[nH]cc(CCNC(C)=O)c2c1", "outcome": "inactive"},
      {"smiles": "C=CCCCCCCCCC(=O)OCC", "outcome": "inactive"},
      {"smiles": "NC(=O)c1cnccn1", "outcome": "inactive"},
      {"smiles": "O=S(=O)(O)CCCN1CCOCC1", "outcome": "inactive"}
    ]}
  ]
}
